Experimental findings from PubChem BioAssay (EPA / NIEHS) are described below.

Active and inactive are the calls of the source. Rule for the calls: active = hit-call score of the fitted dose curve at least 0.9, where 1 is the maximum; inactive = score below 0.9.

The experiment in a line: CCTE_Shafer_MEA_dev_spike_duration_mean: CCTE's Neural Network Formation Assay for Mean Spike Duration, Shafer Lab (AID 2284051).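 For AC50: potency for a decrease in mean network spike duration versus DMSO.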 Here is the method:
CCTE_Shafer_MEA_dev assay is conducted using Axion Biosystems 48 well microelectrode array (MEA) plates and Maestro recording system. Each well of the MEA plate contains a grid of 16 microelectrodes embedded in the culture surface. Electrically active cells, such as neurons, can be cultured over the electrodes, and electrical activity in these cells can be recorded extracellularly. The spontaneous firing of neurons is captured from each electrode on a microsecond timescale providing both temporally and spatially precise data. […] The CCTE_Shafer_MEA_dev assay uses primary cultures of rat cortical neurons. Recordings are made on days post-plating 5, 7, 9 and 12. As these cultures mature over time, neural networks develop functional activity and form cohesive networks in which electrical activity can be highly coordinated. CCTE_Shafer_MEA_dev_spike_duration_mean is 1 of 19 assay components of the CCTE_Shafer_MEA_dev assay. It measures the average duration of network spikes (temporally-clustered groups of action potential firing across multiple electrodes) during a recording in a microelectrode array (MEA) using Axion Biosystems Maestro 768 channel amplifier with the AxIS adaptive spike detector. To collapse across multiple recordings made on days post-plating 5, 7, 9 and 12, the trapezoidal area-under-the-curve of the component is calculated.Data from the assay component CCTE_Shafer_MEA_dev_spike_duration_mean was analyzed into 1 assay endpoint. This assay endpoint, CCTE_Shafer_MEA_dev_spike_duration_mean, was analyzed in the negative analysis fitting direction relative to DMSO as the negative control and baseline of activity. Using a type of functional reporter, gain or loss-of-signal activity can be used to understand electrical activity.
On the day prior to culture, each well was coated thoroughly with 150 uL of 0.05% polyethyleneimine (PEI, Sigma Cat P3143) in 50 mM HEPES (Sigma Cat H7523) at a pH of 8. The plate was incubated at 37C for one hour. PEI was rinsed out with 500 uL of sterile water three times. Plates were stored at 4C until the day of culture. This culture was plated at a seeding density of 1.5 x 10^5 cells/well on a 48-well MEA plate, prepared as described above. Cells were administered via a 25 uL media/laminin ([…]; Sigma Cat L2020-1MG) drop directly onto the microelectrode array, as adding the cells with the laminin results in better attachment than pre-coating with laminin. After 2 hours, an additional 475 uL of cortical media was added and the cells returned to the incubator. Exposure starts at day 0 of plating and is continued over twelve days of network development until the experiment is terminated. Cells are fed with fresh medium on DIV 5 and 9, following the recordings on those days. The entire volume of media in the well is exchanged and any vehicle or compound treatment is renewed. Complete details are found in OP-NHEERL/ISTD/SBB/TJS/2015-03-r0 (available on request, email shafer.tim@epa.gov). Measurement of the electrical activity is non-invasive, and recordings can be made from the same plate over multiple different days of the culture. In cortical neurons, this allows for the measurement of extracellular action potentials over the period during which networks form in the MEA plate.
As usually defined, the AC50 is the concentration giving half of the maximal activity seen. Turning to `COc1ccc(-n2nc(C(F)F)cc2-c2ccc(S(C)=O)cc2)cc1` (stereo not given), the AC50 was 1.98 µM (active).

As to `CC[C@H](C)C(=O)O[C@H]1C[C@@H](C)C=C2C=C[C@H](C)[C@H](CC[C@@H]3C[C@@H](O)CC(=O)O3)[C@H]21`, the half-maximal activity concentration (AC50) is 2.55 µM (active).

As for `CNCc1ccc(NC(=O)c2c[nH]c3c2C(=O)CCC3)cc1`, the concentration at half-maximal activity (AC50) was 0.666 µM (active).

For `Nc1nc2ncc(CNc3ccc(C(=O)N[C@@H](CCC(=O)O)C(=O)O)cc3)nc2c(=O)[nH]1`, the molecule was classed as inactive.

Take `Cn1c(=O)c2c(ncn2C)n(C)c1=O`: the result was inactive.

Regarding `O=P(OC(CCl)CCl)(OC(CCl)CCl)OC(CCl)CCl`, the molecule was classed as inactive.

Consider `CCC(C)(C)C(=O)O[C@H]1C[C@@H](C)C=C2C=C[C@H](C)[C@H](CC[C@@H]3C[C@@H](O)CC(=O)O3)[C@H]21`, for which the AC50 is 1.03 µM (active).

Turning to `NC(=O)NO`, the result was inactive.

With `CC[C@H]1OC(=O)[C@H](C)[C@@H](O[C@H]2C[C@@](C)(OC)[C@@H](O)[C@H](C)O2)[C@H](C)[C@@H](O[C@@H]2O[C@H](C)C[C@H](N(C)C)[C@H]2O)[C@](C)(O)C[C@@H](C)C(=O)[C@H](C)[C@@H](O)[C@]1(C)O`, the call was inactive.

With `O=C1CCC(N2C(=O)c3ccccc3C2=O)C(=O)N1` (stereo not given), the call was inactive.
